The whole screen tested about 48,000 compounds, of which about 13,000 (27%) showed an effect of 50% or more. The list shows a part of the results.
Test system: Wolbachia pipientis
Assay: Anti-Wolbachia Cell-Based Screen
Assay type: functional
Parameters: scale not given: in the data most compounds retested in dose-response had high values
Settings: 5 µM

| Compound | Percent Effect |
| --- | --- |
| Cc1cccc(OCCC(=O)NCC(C)(C)C(N)=O)c1 | -9.486% |
| O=C(CNC(=O)c1ccc(Cl)cc1)Nc1nccs1 | 62.52% |
| Cc1[nH]c(=O)sc1S(=O)(=O)N1CCCC1C(=O)NC1CC1 (stereo not given) | 0.9374% |
| CS(=O)(=O)N1Cc2ccccc2CC2(CCN(Cc3ccncc3)C2)C1 (stereo not given) | 115% |
| Cn1nc(Cn2ccnc2)c2c1CN(c1ncccn1)C2.O=C(O)C(F)(F)F | -4.507% |
| O=S(=O)(C1CC1)N1CCc2ncnc(-c3ccc(F)cc3)c2CC1 | 10.52% |
| O=C(NCC1CC1)C1CN(C(=O)c2cccs2)CC12CCOCC2 (stereo not given) | -5.71% |
| CC(C)c1ccc(C(C)NC(=O)N2CCC(n3cncn3)CC2)cc1 (stereo not given) | -4.399% |
| CCc1ncnc2c1CCN(CCOC)CC2.O=C(O)C(F)(F)F | 104.9% |
| COc1ccc(C(NC(=O)c2cccc[n+]2[O-])C2CC2)cc1 (stereo not given) | 3.052% |
| COc1cc(OC)cc(C2CCN(CC(=O)NCC(F)(F)F)C2)c1 (stereo not given) | -9.174% |
| O=C(CCc1cscn1)NS(=O)(=O)c1ccc2c(c1)CCC2 | 0.3885% |
| CC(=O)NCC(=O)N1Cc2cc(-c3cc[nH]n3)ccc2C1c1cnco1 (stereo not given) | -23.15% |
| c1ncc2c(n1)CN(CC1CCCCO1)CC2 (stereo not given) | -13.48% |
| CC1(C(=O)N2CCSCC2)CNCCO1 (stereo not given) | 81.85% |
| Cn1ccnc1-c1cccc(NC(=O)NCC(=O)NC(C)(C)C)c1 | -2.22% |
| CC(C)(C)c1cnc(CN2CCC[C@H]2CO)o1 | -3.159% |
| CN1CCOC(CNC(=O)CCc2cc(F)ccc2F)C1 (stereo not given) | 5.661% |
| CC(CNC(=O)c1ccccc1Oc1cccnc1)N(C)C (stereo not given) | 3.869% |
| c1ccn2c(C3CCCN3Cc3nc(C4CC4)no3)nnc2c1 (stereo not given) | 89.02% |
| CN(CC1(CO)CCOCC1)[C@@H]1c2ccccc2C2(CCNCC2)[C@H]1O | 1.582% |
| CCC1CN(Cc2c(O)ccc3oc4c(c23)CCCC4)CCO1 (stereo not given) | -8.053% |
| O=C(O)c1cccc(CN2CCCC(c3ccn[nH]3)C2)c1 (stereo not given) | 109.3% |
| Cn1cc(CN2CCCC(c3nccnc3-c3cccc(F)c3)C2)cn1 (stereo not given) | 135.8% |

| Compound | Percent Effect |
| --- | --- |
| O=C(c1ccco1)N(c1ccc(F)cn1)C1CCOCC1 | 7.992% |
| O=C(c1ccc(-n2cccn2)nc1)N1CCCN(c2cccnn2)CC1 | 2.596% |
| CCc1nc(C2CCCN(c3ncc(Br)cn3)C2)no1 (stereo not given) | -4.032% |
| CC(Cn1cncn1)NC(=O)NCC(C)(C)Cc1ccccc1 (stereo not given) | -14.88% |
| CSCC(CCO)NC(=O)Nc1cc(C)ccc1C (stereo not given) | -5.082% |
| Cc1ncnc2c1CCN(C(=O)c1cnccn1)CC2 | 1.422% |
| CCc1ccc(NC(=O)N2C[C@H]3C[C@H](C(=O)NC(C)C)[C@@H](C2)O3)cc1 | 101% |
| Cc1cc(C)n(NC(=O)c2ccc(Cl)cc2Cl)c(=O)c1 | 111.9% |
| O=C(NC[C@H]1OC[C@@H](NC2COC2)[C@@H]1O)c1ccccc1 | -18.77% |
| Cn1cc(C2CC(=O)NC23CCN(C(=O)C2CC=CC2)CC3)cn1 (stereo not given) | 98.1% |
| COCCN(Cc1ccccc1Cl)c1nc(CCN)nc2ccccc12 | 116.2% |
| COc1ccc(C2CCCN2C(=O)c2cc3c([nH]c2=O)CCC3)cc1 (stereo not given) | -1.742% |
| COc1ccc(F)cc1S(=O)(=O)NCC(O)c1sccc1C (stereo not given) | 28.76% |
| CC(c1nc(C(C)(C)C)no1)N1CCN(Cc2ccc(C#N)cc2)CC1 (stereo not given) | 107.5% |
| CCOc1ccc(NC(=O)C2OC(c3cccs3)=NN2C(C)=O)cc1 (stereo not given) | 122.8% |
| CC(C)(O)CCc1cccc(C(=O)NCCC2=CSC3=NCCCN23)c1 | 99.07% |
| CCCC(=O)N(CC)C(c1cccnc1)c1ccc2c(c1)CCO2 (stereo not given) | -14.24% |
| CCC(C)NS(=O)(=O)c1ccc(/C=C\c2onc(C)c2NC(C)=O)cc1 (stereo not given) | 102.8% |
| Cc1cccc(NC(=O)N2CCn3cnc(COCC4CC4)c3C2)c1 | 96.57% |
| CC(C)Cc1ncc2c(n1)CN(c1nccc(NC(C)C)n1)C2 | -6.813% |
| Cn1ccc2c(-c3cc(N4CCCCC4)ncn3)ccnc21 | 102.2% |
| CC(C)c1nc(N2CCC(N3CCCCCC3)CC2)c2cnn(C)c2n1 | 83.71% |
| CN(C)C(=O)CN1CCC2(C1)CN(CC1CCOCC1)C2 | -9.984% |
| CN(C)C(=O)CN1CCc2ncnc(N(C)C)c2CC1.O=C(O)C(F)(F)F | 89.81% |

| Compound | Percent Effect |
| --- | --- |
| Cn1cc(C(=O)N[C@@H]2CN(CC3CCOCC3)[C@@H]3CCCO[C@@H]32)cn1.O=C(O)C(F)(F)F | -2.907% |
| CSc1cc2c(cc1NC(=O)NCC(=O)N(C)C)OCCO2 | -7.029% |
| Cn1ccnc1-c1nccn1C[C@@H]1CCCN2CCCC[C@H]12 | -12.88% |
| COc1cc2nc(C)n(CC(=O)O)c(=O)c2cc1OC | 17.35% |
| Cc1nc(C)c(C)c(N2C[C@@H](CN3CCCN(C)CC3)[C@@H](CO)C2)n1 | 1.463% |
| OCC1CCCN(c2ncnc3c2Cc2ccccc2OC3)C1 (stereo not given) | 5.574% |
| O=C1[C@H]2CC[C@H](CN(C3CCOCC3)C2)N1Cc1cscn1 | -44.85% |
| CSc1nccc(NCC2CNCCOC2)n1 (stereo not given) | 0.1221% |
| Cc1ccc2c(c1)CCC21CCN(C(=O)CO)CC1 | -11.41% |
| CCCN(C(=O)CNC1CCc2ncnn2C1)C1=CCCCC1 (stereo not given) | 7.464% |
| Cc1cccc(C(C(=O)N2CC(c3ccncc3)C2)N(C)C)c1 (stereo not given) | -5.316% |
| OC(CN1CCOCC1)c1cc(Cl)ccc1Cl (stereo not given) | 1.615% |
| COCCN1C[C@H]2CN(C(=O)C3CC3)CCN2C1=O | 0.212% |
| CCNC(=O)[C@@H]1C[C@H](N)CN1C(=O)Cc1cc(C)ccc1C | -8.677% |
| Cn1cc(CN2CCCn3cnc(COCc4ccco4)c3C2)cn1 | -8.432% |
| COc1cc2cc3c(nc2cc1OC)OCCN(CC1CC1)C3 | 154.4% |
| c1cc(CCN2CCC(NCc3ccsc3)CC2)ccn1 | -8.408% |
| COc1ccc(C(=O)N2CC[C@H](CO)[C@H](O)C2)c(C)c1 | -8.532% |
| CN(CC(F)(F)F)C(=O)CNC(=O)Cc1cccc(O)c1 | -3.923% |
| Cc1nnc(C2Cc3ccccc3CN2Cc2ncc(C(C)(C)C)o2)o1 (stereo not given) | 21.52% |
| CC(=O)N1CCCC(c2ccnc(Nc3cnccn3)n2)C1 (stereo not given) | 113.3% |
| Cc1cccc(N2CCC(NC(=O)CCCc3cccs3)CC2)n1 | -12.55% |
| O=C(NCC(O)c1ccccc1Cl)c1cccc(-n2cnnn2)c1 (stereo not given) | -6.148% |
| Cc1nc(C(=O)N2CCN(S(C)(=O)=O)[C@@H]3CS(=O)(=O)C[C@@H]32)cs1 | -1.846% |

| Compound | Percent Effect |
| --- | --- |
| CCC(Nc1nc(C(C)C)nc2c1cnn2C)c1ccncc1 (stereo not given) | -4.681% |
| Cn1cc(NC(=O)c2cccc(Cl)c2)c(=O)n(C)c1=O | -1.289% |
| CCCNC(=O)Cn1c(-n2nc(C)cc2C)nc(CCC)cc1=O | 109.3% |
| COC(=O)C1CCN(C(=O)Nc2cc(-n3cccc3)ccc2F)CC1 | -12.66% |
| Cc1cc(CNc2ccc3nc(C4CC4)sc3c2)no1 | -18.62% |
| Cc1ccc(C2(O)CCN(Cc3nnc(-c4cccnc4)o3)CC2)nc1 | -8.871% |
| Cc1cn2c(n1)CCC(NC(=O)CCCn1cncn1)C2 (stereo not given) | 102.3% |
| CCc1nnsc1C(=O)N1CCCN(Cc2ccc(C)cc2)CC1 | 9.546% |
| Cc1cnn(CC2CCCN2C(=O)c2cccc(-n3cnnn3)c2)c1 (stereo not given) | -8.957% |
| O=c1ccc(-c2cccs2)nn1CN1CCCCCC1 | 6.119% |
| CCCS(=O)(=O)N1CCN(CC(F)(F)F)CC1 | 16.36% |
| CN1CCC(Cc2noc(CCc3nc4ccccc4nc3O)n2)CC1 | -2.649% |
| COc1cc(C)ccc1OCc1nc(C(=O)N2CCCO2)co1 | -7.138% |
| CN1CCC(N(Cc2ccco2)S(=O)(=O)c2cc(Br)ccc2Br)CC1 | 17.1% |
| Cl.Cn1cc(CNC2CCC(O)CC2)c(-c2cc3ccccc3o2)n1 (stereo not given) | 4.474% |
| CC(C)CS(=O)(=O)CC(=O)NC(C)(C)c1cccc(F)c1 | 8.066% |
| Cn1ccnc1CN1CCN(Cc2ccncc2)[C@@H]2CS(=O)(=O)C[C@@H]21 | 120.1% |
| COCCCN1CCC(NC2CSCCc3ccccc32)CC1 (stereo not given) | 3.161% |
| CCC(=O)NC1CCCN(C(=O)Nc2cccc(COC(C)C)c2)C1 (stereo not given) | -15.38% |
| Cc1cc(CNc2ccc(C(=O)N3CCc4ccccc43)cn2)on1 | 23.63% |
| COc1cc(OC)cc(C2(O)CCN(Cc3nc(C)c(C)o3)CC2)c1 | -6.043% |
| C[C@@H]1CN(C(=O)c2nc3sccn3c2-c2ncc[nH]2)C[C@H](C)O1 | 88.09% |
| CS(=O)(=O)CC(=O)NCC1OCCc2cn(CC3CC3)nc21 (stereo not given) | -2.36% |

— ChEMBL document CHEMBL3988442, “University of Dundee, Small-Polar-MMV Screening Library” (2021)
